# From PubChem
# Most compounds without a hit are left out; they make up all but 21% or so of the library.
# Pf growth 48h = inhibits P. falciparum growth in the first generation, 48 h | Potency, µM (doses to about 28.7 µM), without a hit: top-dose activity change, negative = inhibition, most hits filed as inhibitors | hit rate 5.9% among 310,000 | P. falciparum luciferase growth in erythrocytes, 48 h | AID 504832; note: potency is the fitted concentration of half-maximal effect; % is set by controls: 0 for no effect and ±100 for the full control effect
#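 Luminescence readout; reporter = integrated firefly luciferase in P. falciparum. RBC culture at 2% hematocrit, 0.1% parasitemia final, 37 C/5% CO2; decreased signal taken as growth inhibition.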
# CHX counter = counter-screen for Shiga toxin inhibitors: cycloheximide protein synthesis inhibition | max response, % | hit rate 12% among 300,000 | cell reporter, cycloheximide protein synthesis inhibition counterscreen; in the data active = max response mostly above about 13%, no sharp cut-off; inactive = mostly below about 14%; note: read at 38.3 µM for the half of the compounds with a filed dose; 0% is about no effect
# NS1 function inh = influenza NS1 inhibition | Potency, µM (doses to about 46.1 µM), for inactives: at the highest dose activity, positive = more growth | hit rate 0.4% among 270,000; calls by dose curve; note: potency is the fitted concentration of half-maximal effect; actives are rising curves; nearly all actives have a fitted effect of over 50% in size
#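 OD600 was taken as the measure of yeast growth restored by compound in an NS1-expressing S. cerevisiae strain. Cells had been washed out of glucose medium and diluted 1:100 into galactose -URA medium, pH 6.0.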
# Pf growth 96h = P. falciparum growth inhibition at 96 hour, primary screen for plastid delayed-death inhibitors | P. falciparum luciferase reporter growth, 96 h | Potency, µM (top dose mostly 28.7 µM), for the others: at the top dose activity change, negative = inhibition, most hits filed as inhibitors | hit rate 6.9% among 320,000 | AID 504834; note: potency is the fitted concentration of half-maximal effect; % is set by controls: 0 for no effect and ±100 for the full control effect
#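 Readout is luminescence from an integrated firefly luciferase in P. falciparum. Red cells, 2% hematocrit and 0.05% parasitemia final, were cultured with compound through two parasite generations (96 hours) at 37 C, 5% CO2.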
# SARS PLpro yeast = blocks SARS-CoV papain-like protease in a yeast assay; S. cerevisiae expressing SARS-CoV PLpro, growth rescue; Potency, µM (top dose mostly 32.9 µM), without a hit: at the highest dose activity, positive = growth rescue, usual class: activators; hit rate 0.19% among 330,000; AID 485353; calls by dose curve; note: potency is the fitted concentration of half-maximal effect; 0% is about no effect; nearly all actives have a fitted effect of over 55% in size
# Shiga toxin inh = Shiga toxin inhibition | Vero cells, Shiga toxin protein synthesis inhibition reporter | inhibition, % at 38.7 µM | hit rate 9.2% among 290,000 | AID 2315; in the data active = inhibition mostly above about 28%, no sharp cut-off; inactive = mostly below about 43%; note: 0% is about no effect
# * hit, by the source's call; ? = inconclusive; / = not tested or not shown. Unless noted, calls come from the whole dose curve; as a rule, active = well fitted inhibition curve with a large enough effect; inconclusive = small, poorly fitted or top-dose-only effect, or another doubt; inactive = no such curve, though single readings can be large or run the other way.
SMILES,Pf growth 48h,CHX counter,NS1 function inh,Pf growth 96h,SARS PLpro yeast,Shiga toxin inh
O=c1c2[nH]c3ccc(F)cc3c2ncn1CCCN1CCOCC1,3.2%,10.7,2.6%,?,5.1%,24.2
CC(C)CNC(=O)NC1(C(F)(F)F)Oc2ccccc2O1,11.5%,7.0,/,-25.6%,0.5%,23.7
CC(=O)CN1C(=O)NC(c2ccccc2)(c2ccccc2)C1=O,18.6%,-1.1,0.7%,18.2%,-1.7%,4.1
CCn1ccnc1CNC(=O)c1ccc(OC2CCN(C(=O)COC)CC2)cc1,13.5%,-3.6,1.7%,5.22µM*,14.7%,-5.5
N#C/C(=C/c1ccccc1)c1nn(CCO)c(N)c1C#N,15.9%,27.1*,-5.6%,-1.3%,-5.3%,26.6*
C/C(=N/NC(=O)c1sc(=S)n(C)c1C)c1ccccc1,23.1%,0.7,16.8%,-21.2%,10.0%,-7.5
Cc1cc(C)c2c(N)c(C(=O)Nc3ccccc3F)sc2n1,141.4%,33.7*,-8.0%,45.8%,-1.4%,41.1*
CCOC(=O)C1(Cc2cccc(F)c2)CCN(C(=O)Cn2cnnn2)CC1,15.9%,2.4,2.5%,1.5%,3.7%,15.9
O=C(Nc1ccc(Cl)cc1)c1cc(-c2cccs2)on1,137.3%,8.3*,-4.3%,223.1%,9.8%,-3.2
CNC(=O)Nc1ccc(C2SCCS2)cc1,53.4%,17.3*,0.9%,42.8%,0.2%,27.1
CC1Oc2ccccc2N(CC(=O)c2cccc(Cl)c2)C1=O (stereo not drawn),-2.3%,-3.5,-8.7%,/,-1.1%,33.0
O=c1oc(CCCO)cc2ccc(C#CC3(O)CCCCC3)cc12,41.8%,/,/,?,5.7%,/
COc1ccc([C@H]2CC(=O)C=C(c3ccc4c(c3)sc3ccccc34)C2)cc1,?,/,/,?,-5.3%,/
CCOc1cccc2sc(N3CCN(C(=O)c4ccc5ncsc5c4)CC3)nc12,?,/,/,11.7µM*,-3.8%,/
Cc1nc(NC2=NCN(CCc3ccccc3)CN2)nc2ccccc12,?,-1.2,-7.4%,/,-0.1%,19.8
C/C(Cn1cnc([N+](=O)[O-])n1)=N\NC(=O)c1ccccc1O,3.2%,23.6*,5.0%,34.8%,2.1%,39.3*
Cn1c(N)c(C(=O)COC(=O)CNC(=O)c2ccc(Cl)cc2Cl)c(=O)n(C)c1=O,/,/,/,/,17.4%,/
CSc1nnc(N2C(=O)C(O)=C(C(=O)c3ccco3)C2c2ccc(F)cc2)s1 (stereo not drawn),11.2%,28.2*,6.6%,-20.2%,0.2%,20.7
CN1C(=O)C(O)(c2sc(N)nc2-c2ccccc2)c2ccccc21 (stereo not drawn),/,-0.7,-5.7%,/,1.1%,17.9
CC(C)C1Oc2ccccc2C(=O)N(CC(=O)c2ccc3c(c2)OCCO3)C1=O (stereo not drawn),41.2%,47.4*,3.2%,35.3%,-0.7%,91.5*
CCC1CCCCN1CC(=O)c1c(C)[nH]c2cc(C)ccc12 (stereo not drawn),0.1%,8.3,0.6%,4.8%,-2.3%,-5.0
CCc1ccc(CN(C)C(=O)c2cc(COc3ccc(-n4cncn4)cc3)on2)cc1,3.4%,18.5*,-0.5%,4.5%,7.1%,45.1
COc1ccc(-c2oc3ccc(-c4ccc(OC)nc4)cc3c2C#CC2(O)CCCCC2)cc1,?,0.3,17.4%,5.86µM*,11.9%,7.4
Cc1ccc(C)c(NCC(=O)c2ccc(Cl)cc2)c1,?,-2.0,-10.1%,-9.0%,-2.4%,10.7
COc1ccc(OCCSc2nc(N)cc(=O)[nH]2)cc1,32.1%,0.5,5.7%,17.5%,-1.5%,2.0
SMILES,Pf growth 48h,CHX counter,NS1 function inh,Pf growth 96h,SARS PLpro yeast,Shiga toxin inh
CCOc1ccccc1N1CCN(C(=S)NC(=O)C23CC4CC(CC(C4)C2)C3)CC1,8.28µM*,-2.0,1.5%,?,14.2%,-13.3
CCCCc1ccc(NC(=O)CN2C(=O)C3CCCCC3C2=O)cc1 (stereo not drawn),16.7%,/,/,-12.3%,-7.6%,/
COC(=O)C1CCCCN1C(=O)c1ccc2oc(C(C)C)nc2c1 (stereo not drawn),-14.9%,27.1*,7.7%,?,-1.3%,57.2*
CCN1C(=O)/C(=C2\SC(N3CCOCC3)=NC2=O)c2ccccc21,10.1%,-1.6,2.5%,43.6%,1.7%,3.5
O=C(O)c1ccc2c(c1)S(=O)(=O)c1cc(Cl)ccc1C2=O,65.4%,/,/,49.7%,-3.3%,/
CN(C1=C(NC(=O)c2ccc(Cl)cc2)C(=O)c2ccccc2C1=O)c1ccccc1,1.85µM*,20.3*,26.5%,?,-24.5%,50.3*
COc1ccc(NC2=CC(c3ccc(OC)c(OC)c3)N(c3ccc(OC)cc3)C2=O)cc1 (stereo not drawn),?,4.8,8.91µM*,?,?,-8.9
CS(=O)(=O)CCC(C(=O)OCc1ccc(Cl)cc1)N1C(=O)c2ccccc2C1=O (stereo not drawn),7.0%,0.5,-14.0%,?,-1.8%,-3.3
CCC12CN3CCN(CC(C3)/C1=N/NC(N)=O)C2,6.3%,-7.3,/,-0.4%,-7.5%,-3.6
NS(=O)(=O)c1ccc2ccccc2c1,-1.5%,0.3,-3.2%,25.9%,1.1%,10.0
c1ccc2nc(SCc3cn4ccccc4n3)cnc2c1,0.0%,39.9*,-2.7%,?,3.4%,63.6*
Cc1cc(Cl)ccc1OCC(=O)Nc1ccccc1NS(=O)(=O)c1cccs1,11.0%,23.5*,?,1.7%,-0.7%,23.0
CCOC(=O)C1CCN(C(=O)Cn2cnc3sc(C)c(S(=O)(=O)N4CCOCC4)c3c2=O)CC1,1.47µM*,-4.5,-14.9%,?,-8.5%,-26.2
N#[N+]c1ccc(Nc2ccccc2)cc1,/,/,-7.2%,/,/,/
Cc1cc(NC(=O)C23CC4CC(C2)CC(n2cnc([N+](=O)[O-])n2)(C4)C3)no1,18.7%,10.6,-2.3%,37.1%,0.8%,-3.9
O=C(NCCN1CCOCC1)C1(C(F)(F)F)C/C(=C/CCO)CCCO1 (stereo not drawn),/,-8.3,/,/,/,-4.0
CCOC(=O)c1sc(NC(=O)CSc2nc3c(c(=O)n2-c2ccc(F)cc2)SCC3)c(C(=O)OCC)c1C,2.62µM*,-1.9,8.4%,2.94µM*,-16.1%,-6.3
N#CC1=C2N=C(N)c3ccccc3N2C2=C(C(=O)CCC2)C1c1ccccc1F (stereo not drawn),-33.9%,-0.3,-7.2%,?,5.2%,-10.4
O=S(=O)(CC(CN1CCCC1)N1CCCC1)c1ccc2ccccc2c1 (stereo not drawn),?,1.8,1.3%,4.15µM*,3.2%,3.0
O=C(Cn1cc(C(F)(F)F)ccc1=O)N1CCN(S(=O)(=O)c2ccc(Cl)cc2)CC1,2.94µM*,-1.8,-1.5%,?,0.9%,12.5
CCOCCCNC(=O)c1cn(CC)c2ccc(S(=O)(=O)N3CCOCC3)cc2c1=O,-9.9%,7.5,-5.2%,10.4µM*,1.6%,-15.6
CCCC(=O)Nc1cc(Cl)ccc1N1CCN(C(=O)CC)CC1,?,-2.9,-16.2%,/,0.8%,-6.4
CC(C)(C)OC(=O)N1CCN(C(=O)c2[nH]cnc2C(=O)Nc2cccc(Cl)c2)CC1,4.15µM*,/,/,?,0.5%,/
FC(F)(F)c1cnc(Sc2nnc(-c3cccs3)n2CC2CCCO2)c(Cl)c1 (stereo not drawn),7.38µM*,5.6,7.2%,/,?,17.6
